Measured values: PubChem BioAssay (Tox21)
Inconclusive results are not listed. The source made the active and inactive calls. Unless noted, the call rests on the fitted dose curve; in most records, active means well fitted curve in the direction sought with a large enough effect in the repeat runs; inconclusive means weak or mixed curves; inactive means no such curve, though single readings can be large; an effect the other way counts as inactive or inconclusive.

How the values were obtained:
[1] = qHTS assay to identify small molecule agonists of the sonic hedgehog signaling (Shh) pathway - cell viability counter screen (AID 1259366); further: nearly all actives have a fitted effect of over 50% in size
Method in brief: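 CellTiter-Fluor fluorescence read-out, 1 hr at 37C, added after 23hr compound exposure. Cells: 3T3 Gli1-Luc, an NIH/3T3 clone with stably integrated Gli1-Luc reporter, plated 4hr before compound.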

[2] = qHTS assay to identify small molecule antagonists of the sonic hedgehog signaling (Shh) pathway - cell viability counter screen (AID 1259367); further: nearly all actives have a fitted effect of over 55% in size
Method in brief: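 CellTiter-Fluor signal in conditioned medium-stimulated 3T3 Gli1-Luc cells, 23 hr compound exposure, 37C.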

[3] = qHTS assay to identify small molecule agonists of the sonic hedgehog signaling (Shh) pathway (AID 1259368; calls by dose curve;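 further: NIH/3T3-derived 3T3Gli1-Luc cells carrying a stable Gli1-driven firefly luciferase reporter; series mostly up to about 92 µM; nearly all actives have a fitted effect of over 15% in size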)
Method in brief: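 Read-out: firefly luciferase luminescence from a Gli1 response element reporter stably integrated in NIH/3T3-derived 3T3Gli1-Luc cells, measured 30 min at room temperature after reagent addition. Compound exposure lasted 24 hr at 37 C, 5% CO2.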

[4] = qHTS assay to identify small molecule antagonists of the sonic hedgehog signaling (Shh) pathway (AID 1259369; calls by dose curve; further: nearly all actives have a fitted effect of over 45% in size)
Method in brief: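 Luminescence readout: firefly Luc under Gli1 response element in 3T3Gli1-Luc cells (NIH/3T3 clone). Antagonist mode, stimulation by conditioned medium; compound exposure 24hr at 37 C, 5% CO2.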

[5] = qHTS assay to identify small molecule agonists of the androgen receptor (AR) signaling pathway in the presence of an antagonist - cell viability counter screen (AID 1259379);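 further: MDA-kb2 human breast cancer cells carrying an MMTV luciferase reporter; series mostly up to about 92 µM; nearly all actives have a fitted effect of over 25% in size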
Method in brief: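 Viability counter screen: CellTiter-Fluor fluorescence, measured in the same wells as the luciferase read-out. MDA-kb2 cells, 3,000/well, with nilutamide at 3.0uM final and compounds at 15 concentrations, 16 hr at 37C, 0% CO2.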

[6] = qHTS assay to identify small molecule antagonists of the estrogen receptor beta (ER-beta) signaling pathway - cell viability counter screen (AID 1259382);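 further: HEK293T cells carrying ER-beta-UAS-bla reporter stimulated with estradiol; series mostly up to about 92 µM; nearly all actives have a fitted effect of over 55% in size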
Method in brief: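 Luminescent ATP read-out (CellTiter-Glo, 30 min, RT) taken in the same wells as the bla reporter assay. HEK293T ER-beta-UAS-bla cells in 2% charcoal-stripped FBS were exposed to compounds with 1nM E2 for 16 hr at 37C.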

[7] = molecular target: Androgen receptor (Homo sapiens) (UniProt P10275); test: qHTS assay to identify small molecule agonists of the androgen receptor (AR) signaling pathway in the presence of an antagonist (AID 1259381; calls by dose curve; further: nearly all actives have a fitted effect of over 15% in size)
Method in brief: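 Luciferase read-out (ONE-Glo, 30min room temperature) in MDA-kb2 MMTV-reporter cells; agonist mode run in presence of AR antagonist nilutamide, 3.0uM final. Compounds tested as 15-point series, 16hr exposure at 37C, 0% CO2.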

[8] = qHTS assay to identify small molecule agonists of the estrogen receptor beta (ER-beta) signaling pathway - cell viability counter screen (AID 1259380); further: nearly all actives have a fitted effect of over 30% in size
Method in brief: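 Luminescence read-out (CellTiter-Glo, 30 min, room temp) taken in the same wells as the beta-lactamase reporter assay; ER-beta-UAS-bla HEK293T cells exposed to DMSO-dissolved compounds for 16 hr at 37C in 2% charcoal-stripped FBS medium.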

[9] = molecular target: Estrogen receptor beta (Homo sapiens) (UniProt Q92731); test: qHTS assay to identify small molecule agonists of the estrogen receptor beta (ER-beta) signaling pathway (AID 1259377; active means well fitted activation curve with a large enough effect in the signal ratio in the repeat runs, not every such curve was filed as active; the % refers to the signal ratio)
Method in brief: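 Beta-lactamase reporter readout: fluorescence of LiveBLAzer B/G FRET substrate after 2 h at room temperature, following 16 h compound treatment of ER-beta-UAS-bla HEK293T cells at 37C in 2% charcoal-stripped FBS medium.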

[10] = molecular target: Estrogen receptor beta (Homo sapiens) (UniProt Q92731); test: qHTS assay to identify small molecule antagonists of the estrogen receptor beta (ER-beta) signaling pathway (AID 1259378; active means well fitted inhibition curve with a large enough effect in the signal ratio in the repeat runs, not every such curve was filed as active; the % refers to the signal ratio)
Method in brief: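 Antagonist mode: compounds added to beta-lactamase reporter HEK293T ER-beta-UAS cells stimulated with E2 (1nM final), 16 hr at 37C. LiveBLAzer B/G FRET substrate, 2 hours room temperature, fluorescence read-out.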

Measured: Potency

Estrogen receptor beta (Homo sapiens), sequence (Q92731 whole entry, looked up): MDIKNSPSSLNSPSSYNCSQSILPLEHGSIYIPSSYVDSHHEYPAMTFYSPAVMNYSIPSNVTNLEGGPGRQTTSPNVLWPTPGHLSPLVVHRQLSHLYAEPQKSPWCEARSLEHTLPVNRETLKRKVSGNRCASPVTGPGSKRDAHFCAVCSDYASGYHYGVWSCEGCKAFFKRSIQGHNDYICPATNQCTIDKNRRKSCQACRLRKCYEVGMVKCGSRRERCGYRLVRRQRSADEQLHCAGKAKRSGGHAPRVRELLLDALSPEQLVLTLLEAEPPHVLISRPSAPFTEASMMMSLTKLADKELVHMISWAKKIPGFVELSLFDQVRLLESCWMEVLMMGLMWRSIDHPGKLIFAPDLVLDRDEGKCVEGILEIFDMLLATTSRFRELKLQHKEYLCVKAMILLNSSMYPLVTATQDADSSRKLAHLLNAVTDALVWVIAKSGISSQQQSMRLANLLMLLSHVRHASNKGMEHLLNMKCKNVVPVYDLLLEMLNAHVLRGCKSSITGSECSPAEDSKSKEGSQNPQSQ
Androgen receptor (Homo sapiens), sequence (P10275 whole entry, looked up): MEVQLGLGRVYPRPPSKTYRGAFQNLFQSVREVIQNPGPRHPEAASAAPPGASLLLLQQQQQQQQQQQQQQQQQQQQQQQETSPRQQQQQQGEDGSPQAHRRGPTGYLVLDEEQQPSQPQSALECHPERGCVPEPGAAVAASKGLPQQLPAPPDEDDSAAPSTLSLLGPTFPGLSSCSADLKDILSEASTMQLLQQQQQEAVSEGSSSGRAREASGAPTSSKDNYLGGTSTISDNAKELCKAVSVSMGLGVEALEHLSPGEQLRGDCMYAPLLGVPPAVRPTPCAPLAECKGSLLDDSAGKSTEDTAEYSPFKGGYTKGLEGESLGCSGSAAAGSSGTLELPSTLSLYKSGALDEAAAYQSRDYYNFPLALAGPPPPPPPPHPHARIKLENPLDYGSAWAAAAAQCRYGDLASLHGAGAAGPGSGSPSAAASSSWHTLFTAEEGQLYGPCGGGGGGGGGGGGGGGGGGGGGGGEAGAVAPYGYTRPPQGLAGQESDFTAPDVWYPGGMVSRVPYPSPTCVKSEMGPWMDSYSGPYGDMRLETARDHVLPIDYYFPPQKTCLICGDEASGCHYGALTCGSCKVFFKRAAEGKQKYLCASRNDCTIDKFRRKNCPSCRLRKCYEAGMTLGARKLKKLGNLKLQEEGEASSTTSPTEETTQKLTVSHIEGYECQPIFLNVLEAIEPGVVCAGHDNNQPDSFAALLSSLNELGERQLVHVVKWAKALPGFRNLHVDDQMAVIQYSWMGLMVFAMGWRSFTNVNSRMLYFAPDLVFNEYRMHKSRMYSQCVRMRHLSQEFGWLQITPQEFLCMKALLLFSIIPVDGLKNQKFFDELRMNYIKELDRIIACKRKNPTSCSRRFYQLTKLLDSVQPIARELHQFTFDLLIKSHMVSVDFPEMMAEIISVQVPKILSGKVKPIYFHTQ

CNCc1ccccc1
inactive: [1] | [2] | [3] | [4] | [5] | [6]

C=C[Si](C)(C)O[Si](C)(C)C=C
inactive: [1] | [2] | [3] | [4] | [5] | [6]

CCCCC[Si](OCC)(OCC)OCC
not listed: [8] | [9] | [10]
inactive: all other assays above

O=C(CN1CCN(Cc2ccc3c(c2)OCO3)CC1)N1c2ccccc2Sc2ccccc21
not listed: [8] | [9] | [10]
inactive: all other assays above

O=C(O)C(=O)Nc1cccc(-c2nn[nH]n2)c1
not listed: [7] | [9] | [10]
inactive: all other assays above

FC(F)(F)/C(=N\OCC1OCCO1)c1ccc(Cl)cc1
not listed: [4] | [7]
inactive: all other assays above

CCN(CCC#N)c1ccccc1
not listed: [7] | [9] | [10]
inactive: all other assays above

FC(F)(F)c1ccc(Cl)cc1Cl
not listed: [7] | [9] | [10]
inactive: all other assays above

C=CCOCC(O)CCl (configuration not stated)
not listed: [4] | [10]
inactive: all other assays above

O=c1cc(O)c(Cl)c[nH]1
not listed: [4] | [6] | [7]
inactive: all other assays above

CC(=O)OC(C(=O)c1ccccc1)c1ccccc1 (configuration not stated)
not listed: [4]
inactive: all other assays above

C[CH2][Ge]([Cl])([CH2]C)[CH2]C
not listed: [4] | [7] | [8]
inactive: all other assays above

CC(C)COC(=O)/C=C/c1ccccc1
not listed: [4] | [7]
inactive: all other assays above

NC(=O)C1(N2CCCCC2)CCN(CCCC(=O)c2ccc(F)cc2)CC1
not listed: [7] | [9] | [10]
inactive: all other assays above

CCCCCCCCCCCCCC(=O)OC
not listed: [4]
inactive: all other assays above

CCCOCCOCCOCCO
not listed: [4]
inactive: all other assays above

O=S(=O)(O)SSS(=O)(=O)O
not listed: [4] | [6] | [8]
inactive: all other assays above

CCS(=O)(=O)CCn1c([N+](=O)[O-])cnc1C
inactive: [1] | [2] | [3] | [4] | [5] | [6]

C[C@H](CCC(=O)O)[C@H]1CC[C@H]2[C@@H]3[C@H](O)C[C@@H]4C[C@H](O)CC[C@]4(C)[C@H]3C[C@H](O)[C@]12C
inactive: [1] | [2] | [3] | [4] | [5] | [6]

CC1CCC(C(C)(C)S)C(=O)C1 (configuration not stated)
not listed: [4] | [6] | [7]
inactive: all other assays above

C[N+](C)(C)CC(O)CCl (configuration not stated)
not listed: [7] | [9] | [10]
inactive: all other assays above

CCC1COC(=O)O1 (configuration not stated)
inactive: [1] | [2] | [3] | [4] | [5] | [6]

CCCCOC(=O)C(=O)OCCCC
not listed: [7] | [9] | [10]
inactive: all other assays above

CCC1Nc2cc(Cl)c(S(N)(=O)=O)cc2S(=O)(=O)N1 (configuration not stated)
not listed: [4] | [7]
inactive: all other assays above

CCCCCCCC/C=C\CCCCCCCC(=O)OC[C@@H](O)[C@H]1OC[C@H](O)[C@H]1O
not listed: [4] | [6] | [7]
inactive: all other assays above

CCNC(=O)NCCCOc1cccc(CN2CCCCC2)c1
inactive: [1] | [2] | [3] | [4] | [5] | [6]

OCCCCCCCl
not listed: [4] | [7] | [8]
inactive: all other assays above

CNC(=O)NC
not listed: [8] | [9] | [10]
inactive: all other assays above

CCN(CCO)c1cccc(C)c1
not listed: [7] | [9] | [10]
inactive: all other assays above

CC(C)COC(=O)CC(C(=O)OCC(C)C)S(=O)(=O)O (configuration not stated)
not listed: [4] | [7]
inactive: all other assays above

CNC(=O)C(c1ccccc1)c1ccccc1
not listed: [4] | [7] | [10]
inactive: all other assays above
